Experimental data from PubChem BioAssay (EPA / NIEHS).
Calls of active or inactive are those of the source. Rule for the calls: active = hit-call score of the fitted dose curve at least 0.9, where 1 is the maximum; inactive = score below 0.9.

Assay: CCTE_Shafer_MEA_acute_cross_correlation_HWHM: CCTE's Neural Acute Assay for Cross Correlation at Half Width at Half Maximum, Shafer Lab (AID 2284026)
Protocol: CCTE_Shafer_MEA_acute assay is conducted using Axion Biosystems 48 well microelectrode array (MEA) plates and Maestro recording system. Each well of the MEA plate contains a grid of 16 microelectrodes embedded in the culture surface. Electrically active cells, such as neurons, can be cultured over the electrodes, and electrical activity in these cells can be recorded extracellularly. The spontaneous firing of neurons is captured from each electrode on a microsecond timescale providing both temporally and spatially precise data. […] The CCTE_Shafer_MEA_acute assay uses primary cultures of rat cortical neurons. As these cultures mature over time, neural networks develop functional activity and form cohesive networks in which electrical activity can be highly coordinated. Baseline 40-minute recordings are made on days post-plating 13 or 15, followed by a secondary 40-minute recording after chemical exposure.CCTE_Shafer_MEA_acute_cross_correlation_HWHM is a component of the CCTE_Shafer_MEA_acute assay. It measures the distance along the x-axis (phase lag) from the left half maximum height to the center of the cross-correlogram of action potential firing during a recording in a microelectrode array (MEA) using Axion Biosystems Maestro 768 channel amplifier with the AxIS adaptive spike detector. Smaller values indicate a narrower correlogram (greater synchrony). The recordings before and after chemical treatment are used to calculate a percent change in the half width at half maximum of the cross-correlogram in each well.Data from the assay component CCTE_Shafer_MEA_acute_cross_correlation_HWHM was analyzed into 1 assay endpoint. This assay endpoint, CCTE_Shafer_MEA_acute_cross_correlation_HWHM, was analyzed in the negative analysis fitting direction relative to DMSO as the negative control and baseline of activity. Using a type of functional reporter, gain or loss-of-signal activity can be used to understand electrical activity.
Spontaneous activity in the cortical cultures was recorded using an Axion Biosystems Maestro 768 channel amplifier and Axion Integrated Studios (AxIS) v1.8 (or later) software. The amplifier recorded from all channels simultaneously (gain = 1200 x; sampling rate = 12.5 kHz/channel): raw signals were filtered with a Butterworth band-pass filter (300-5000 Hz), which filters out slower local field potentials leaving only fast potentials, i.e., "spikes", arising from extracellular currents associated with action potentials (Pine 2006; Wheeler and Nam 2011). On-line spike detection of filtered signals was conducted with the AxIS adaptive spike detector, using a threshold of 8x the root mean squared (rms) noise on each channel. Any electrodes with rms noise levels greater than 5 uV were grounded (e.g., no data were recorded). Once grounded, an electrode was grounded for the duration of the experiment. All recordings were conducted at 37 C. Wells were deemed usable if on the day of the exposure >/= 10 electrodes were active (defined as >/= 5 spikes/min). On DIV 13 or 15, a minimum of three wells from one cortical culture preparation were treated with each compound (0.03-40 uM). Prior to recording baseline activity, each mwMEA plate was placed in the Maestro at 37 C and allowed to sit for 20 min while firing rates stabilized. Baseline activity (40 min) was recorded before the addition of each compound. An additional 40 min of spontaneous activity was recorded in the presence of each compound. Changes in network parameters relative to baseline were assessed following compound treatment.
For `O=C(O)CN(CC(=O)O)CC(=O)O`, the outcome was “inactive”. In the case of `CSc1ccc(Oc2ccc(S(N)(=O)=O)cc2CN(C)C)cc1C`, the AC50 is reported as 31.7 µM (active). With `CN(C)C(=O)NC1(c2ccccc2)CCN(CC[C@@]2(c3ccc(F)c(F)c3)CN(C(=O)c3ccccc3)CCO2)CC1` the AC50 was 20 µM (active). With `CC(N)=O` the outcome was “inactive”. For `CCN(CC)CCOc1ccc(C(=C(Cl)c2ccccc2)c2ccccc2)cc1`, the outcome was “inactive”. For `CCCCC(CC)COP(=O)(OCC(CC)CCCC)OCC(CC)CCCC` (stereo not drawn), the outcome was “inactive”. With `COC(=O)[C@H]1[C@H]2C[C@@H]3c4[nH]c5cc(OC)ccc5c4CCN3C[C@H]2C[C@@H](OC(=O)c2cc(OC)c(OC)c(OC)c2)[C@@H]1OC` the AC50 was 20 µM (active). With `Nc1nc(=S)c2[nH]cnc2[nH]1` the AC50 was 32.2 µM (active). In the case of `CC(C)COC(=O)CCCCC(=O)OCC(C)C`, the outcome is reported as “inactive”. In the case of `Cc1ccc(-c2cc(C(F)(F)F)nn2-c2ccc(S(N)(=O)=O)cc2)cc1`, the AC50 is reported as 20 µM (active). For `CN(C)CCCN1c2ccccc2Sc2ccc(Cl)cc21`, the AC50 was 31.5 µM (active). For `Cc1ccc(C(C)(C)C)c(O)c1`, the AC50 was 11.8 µM (active). With `Cc1cc(Cc2ccc(N)c(C)c2)ccc1N` the AC50 was 26 µM (active). In the case of `OCC(CO)n1cnc(-c2ccc(F)cc2)c1-c1ccnc(Oc2ccccc2)n1`, the outcome is reported as “inactive”. With `CC1=C(C)S(=O)(=O)CCS1(=O)=O` the outcome was “inactive”. In the case of `Cc1cc(SC2=C(O)C[C@@](CCc3ccc(N)cc3)(C(C)C)OC2=O)c(C(C)(C)C)cc1CO`, the outcome is reported as “inactive”. For `Oc1ccc(O)cc1`, the outcome was “inactive”. With `CC(C)NCC(O)c1ccc(O)c(O)c1` (stereo not drawn) the outcome was “inactive”. With `Cc1c(C)c2c(c(C)c1O)CCC(C)(COc1ccc(CC3SC(=O)NC3=O)cc1)O2` (stereo not drawn) the AC50 was 29.7 µM (active). With `CCCC(=O)O` the outcome was “inactive”. For `O=C(N[C@@H](c1ccccc1)[C@@H]1CCCCN1)c1cccc(C(F)(F)F)c1Cl`, the AC50 was 9.13 µM (active). For `CCc1cc(C2=C(C(=O)O)N(c3ccccc3C(F)(F)F)S(=O)(=O)c3ccccc32)cc2c1OCO2`, the outcome was “inactive”. In the case of `O=C1OC(c2ccc(O)cc2)(c2ccc(O)cc2)c2ccccc21`, the outcome is reported as “inactive”. In the case of `NC(=Nc1ccccc1)Nc1ccccc1`, the AC50 is reported as 20 µM (active). With `c1ccc2occc2c1` the outcome was “inactive”. In the case of `COc1ccc(OC(F)(F)F)cc1CN[C@H]1CCCN[C@H]1c1ccccc1`, the AC50 is reported as 3.09 µM (active). With `C/C=C/c1ccc(OC)cc1` the outcome was “inactive”. For `CN(C)C(=O)NC1(c2ccccc2)CCN(CCC[C@]2(c3ccc(Cl)c(Cl)c3)CCCN(C(=O)c3ccccc3)C2)CC1`, the AC50 was 8.86 µM (active).
